Data published in PubChem BioAssay (NCATS).
Results filed as inconclusive are left out. A call without a number means that no potency is given here. Calls of active or inactive are those of the source. The call rests on the fitted dose curve; in most records, active means well fitted curve in the direction sought with a large enough effect; inconclusive means small, poorly fitted or top-dose-only effect, or another doubt; inactive means no such curve, though single readings can be large; an effect the other way counts as inactive or inconclusive.

Key:
[1] = Quantitative High-Throughput drug screen in 47 multiple myeloma cell lines against the NCATS MIPE library collection: Karpas25_ECACC cell viability assay (AID 1918968; further: nearly all actives have a fitted effect of over 35% in size)
In short: (§1)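 qHTS of the MIPE 4.0 collection: 500 myeloma cells/well, 48 h drug exposure at 37C in 5% CO2, then CellTiter-Glo for 5 min at room temperature before luminescence reading.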

[2] = Quantitative High-Throughput drug screen in 47 multiple myeloma cell lines against the NCATS MIPE library collection: KMS27_JCRB cell viability assay (AID 1918970); further: nearly all actives have a fitted effect of over 30% in size
In short: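 Viability inhibition screen, 48 h compound exposure, luminescent ATP read-out.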

[3] = Quantitative High-Throughput drug screen in 47 multiple myeloma cell lines against the NCATS MIPE library collection: KMS12PE_JCRB cell viability assay (AID 1918972); further: nearly all actives have a fitted effect of over 30% in size
In short: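 We plated 500 myeloma cells per well, pinned in MIPE 4.0 compounds, and incubated for 48 hours at 37C. ATP was then quantified with CellTiter-Glo, with DMSO and media-only wells defining 100% and 0%.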

[4] = Quantitative High-Throughput drug screen in 47 multiple myeloma cell lines against the NCATS MIPE library collection: MOLP8_DSMZ cell viability assay (AID 1918977); further: nearly all actives have a fitted effect of over 45% in size
In short: (§2)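 Plated at 500 cells per well, myeloma lines received MIPE 4.0 compounds by pin tool. Following 48 h culture at 37 °C, CellTiter-Glo luminescence gave viability relative to DMSO and media-only controls.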

[5] = Quantitative High-Throughput drug screen in 47 multiple myeloma cell lines against the NCATS MIPE library collection: NCIH929_DSMZ cell viability assay (AID 1918978); further: nearly all actives have a fitted effect of over 35% in size
In short: as §2

[6] = Quantitative High-Throughput drug screen in 47 multiple myeloma cell lines against the NCATS MIPE library collection: KMS21BM_JCRB cell viability assay (AID 1918974); conditions: ATP luminescence, 48 h; viability: at 45.8 µM (top of the series) unless noted
In short: as §1

[7] = Quantitative High-Throughput drug screen in 47 multiple myeloma cell lines against the NCATS MIPE library collection: KMS20_JCRB cell viability assay (AID 1918973); further: nearly all actives have a fitted effect of over 45% in size
In short: as §1

[8] = Quantitative High-Throughput drug screen in 47 multiple myeloma cell lines against the NCATS MIPE library collection: KMS26_JCRB cell viability assay (AID 1918975); further: nearly all actives have a fitted effect of over 45% in size
In short: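 Luminescent ATP measurement with CellTiter-Glo gives viability, scaled between DMSO-only wells (100%) and media-only wells (0%). Cells, 500 per well, faced library compounds for 48 hours at 37C.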

[9] = Quantitative High-Throughput drug screen in 47 multiple myeloma cell lines against the NCATS MIPE library collection: MMM1_PLB cell viability assay (AID 1918976); further: nearly all actives have a fitted effect of over 35% in size
In short: as §2
Potency means the concentration at half of the fitted maximal effect.

Compound	Potency [1]	Potency [2]	Potency [3]	Potency [4]	Potency [5]	Potency [6]	Potency [7]	Potency [8]	Potency [9]	viability [6]
CCC(C)(C)C(=O)O[C@H]1C[C@@H](C)C=C2C=C[C@H](C)[C@H](CC[C@@H]3C[C@@H](O)CC(=O)O3)[C@H]21	18.7 µM (active)	6.62 µM (active)	5.9 µM (active)	13.2 µM (active)	13.2 µM (active)					
O=NN(CCCl)C(=O)NCCCl	inactive	inactive	inactive	inactive	inactive	inactive				
CCC(=O)N[C@H]1CC[C@H](C(=O)N(C)c2ccc(-c3nc4ccccc4o3)cc2)C1	7.43 µM (active)	20.9 µM (active)	4.69 µM (active)		2.96 µM (active)		7.43 µM (active)			
Cc1cnc(NC(=O)C2=C(O)c3ccccc3S(=O)(=O)N2C)s1	inactive	inactive		inactive	inactive			inactive		
COc1nc(-c2ccc3c(c2)OCO3)n(-c2ccc(NC(=O)CSc3ccccc3)cc2)n1	inactive	inactive	inactive		inactive			11.8 µM (active)	7.43 µM (active)	
CNC[C@H](O)c1cccc(O)c1	4.69 µM (active)	inactive	inactive		inactive			inactive		
C[C@@H]1CN(Cc2ccc(F)cc2)[C@@H](C)CN1C(=O)c1cc2c(C(=O)C(=O)N(C)C)cn(C)c2cc1Cl	9.35 µM (active)	14.8 µM (active)	20.9 µM (active)					18.7 µM (active)	23.5 µM (active)	
O=c1ncn2nc(Sc3ccc(F)cc3F)ccc2c1-c1c(Cl)cccc1Cl	14.8 µM (active)	18.7 µM (active)			18.7 µM (active)				20.9 µM (active)	
Cc1cccc(-c2[nH]c(C(C)(C)C)nc2-c2ccc3nccnc3c2)n1	1.32 µM (active)	2.96 µM (active)	4.69 µM (active)		16.6 µM (active)					
OCCC#Cc1nc(-c2ccc(F)cc2)c(-c2ccncc2)n1CCCc1ccccc1	16.6 µM (active)	23.5 µM (active)	18.7 µM (active)	inactive	8.33 µM (active)		16.6 µM (active)			
CCCc1nc2c(C)cc(-c3nc4ccccc4n3C)cc2n1Cc1ccc(-c2ccccc2C(=O)O)cc1	inactive	4.18 µM (active)		inactive	inactive					
CC(=O)Oc1ccccc1C(=O)O	inactive	inactive	inactive	inactive	4.18 µM (active)			11.8 µM (active)		
Cc1cc(C=c2sc3nc4ccccc4n3c2=O)c(C)n1-c1ccccc1	inactive	inactive	inactive		inactive			5.9 µM (active)		
CC(C)OC(=O)C1=CN(C(=O)c2ccc(F)c(F)c2)CC(C)(C)c2c1[nH]c1ccccc21	inactive	inactive		inactive	inactive		inactive	inactive		
CCc1ccc(CCOc2ccc(CC3SC(=O)NC3=O)cc2)nc1 (stereo not given)	inactive	inactive	inactive	inactive	inactive			inactive		
Cc1cc([C@@H](C)Nc2ccccc2C(=O)O)c2nc(N3CCOCC3)cc(=O)n2c1	3.03 µM (active)	10.8 µM (active)						27 µM (active)		15.1% [at 92.2 µM] (active)
COc1ccccc1[C@H](c1cccc2ccccc12)[C@@](C)(C#N)C(=O)N1CCC(c2cccc(C(F)(F)F)c2)CC1	3.72 µM (active)	3.32 µM (active)			3.72 µM (active)	9.35 µM (active)	1.18 µM (active)	7.43 µM (active)	11.8 µM (active)	
O=C1CCC(N2C(=O)c3ccccc3C2=O)C(=O)N1 (stereo not given)	inactive	inactive	inactive		inactive				2.96 µM (active)	
COc1ccc(CC2=NN3C([C@@H](CCc4ccccc4)[C@@H](C)O)=NC(C)C3C(=O)N2)cc1OC (stereo not given in full)	inactive	inactive	inactive	inactive	inactive		inactive			
Cc1ccccc1C(OCCN(C)C)c1ccccc1 (stereo not given)	inactive	inactive	inactive	inactive	inactive					
Cc1ccc(N(CC2=NCCN2)c2cccc(O)c2)cc1	4.69 µM (active)	16.6 µM (active)			inactive		inactive		2.96 µM (active)	
COc1cc(Oc2ccnc3cc(OC)c(OC)cc23)ccc1NC(=O)NC(C)c1nccs1 (stereo not given)	23.5 µM (active)	5.9 µM (active)		inactive	inactive					
CN(C)c1ccc(Nc2nc(N)n(C(=O)c3c(F)cccc3F)n2)cc1	26.4 µM (active)	23.5 µM (active)	16.6 µM (active)		26.4 µM (active)	2.35 µM (active)				
c1ccc([C@H]2CN3CCSC3=N2)cc1	inactive	inactive			inactive	inactive		inactive		
OC(CCN1CCCCC1)(c1ccccc1)C1CC2C=CC1C2 (stereo not given)	inactive	inactive	inactive	inactive	inactive			inactive		
